Assays:
Type in all cases: functional
[1] = system: Plasmodium falciparum; assay: GSK_TCMDC: Inhibition of Plasmodium falciparum 3D7 in whole red blood cells, using parasite LDH activity as an index of growth. Test compounds present at 2uM
[2] = system: Plasmodium falciparum; assay: GSK_TCMDC: Inhibition of Plasmodium falciparum Dd2 in whole red blood cells, using parasite LDH activity as an index of growth. Test compounds present at 2uM
[3] = system: HepG2; assay: GSK_TCMDC: Percent inhibition of human HepG2 cell line. Test compounds present at 10uM.

Compound	Inhibition [1] [%]	Inhibition [2] [%]	Inhibition [3] [%]
Cn1c(NC2CCN(CC3CCN(C(=O)/C=C/c4ccc(Cl)c(Cl)c4)CC3)CC2)nc2ccccc21	100	100	99
COCCNCc1ncsc1-c1ccc2c(Nc3cc(O)ccc3C)ccnc2c1	100	40	9
O=C(NC1CCN(Cc2ccccc2)CC1)c1ccc(-c2nc3cc(F)c(F)cc3[nH]2)s1	100	97	6
Cc1cc(N)c2cc(NC(=O)c3cccc(C(=O)Nc4ccc5nc(C)cc(N)c5c4)c3)ccc2n1.Cl	94	92	9
O=C(NCCCNc1ccc2ccccc2n1)c1cc2c(Cl)cc(Cl)cc2[nH]1	100	100	40
CC[C@H](C)CNC(=O)c1cncc(-c2ccc(CNC3CCCC3)cc2)c1.O=C(O)C(F)(F)F	97	5	0
CNC(=O)c1cnc(Nc2ccc3[nH]c(=O)[nH]c3c2)nc1Nc1cccc(OC(C)C)c1.O=C(O)C(F)(F)F	89	94	18
O=C(NCCCCN1CCC(c2ccc3c(c2OCCCO)CCCC3)CC1)c1ccc(-c2ccc(C(F)(F)F)cc2)cc1	83	53	98
CN1CCN(CCCN(Cc2ccc(-c3cccc(CNCc4ccc5c(c4)OCO5)c3)cc2)C(=O)Nc2ccccc2)CC1.O=C(O)C(F)(F)F	100	87	51
O=C(O)C(F)(F)F.c1cc(CN2CCC(CCN3CCCCC3)CC2)cc(-c2cccc(-c3nc4ccccc4[nH]3)c2)c1	100	100	95
CC(C)NCc1cccc(-c2cccc(NC(=O)c3cccc(Cl)c3)c2)c1.O=C(O)C(F)(F)F	98	38	36
O=C(Nc1ccc(Cl)c(Cl)c1)N[C@H]1CCN(CCCCCNC(=O)C2CC2c2ccc(Cl)c(Cl)c2)C1 (stereo partly drawn)	93	8	42
NS(=O)(=O)c1ccc(Nc2nccc(-c3c(-c4cccc(NC(=O)c5c(F)cccc5F)c4)nn4ccccc34)n2)cc1	93	89	83
Cc1cccn2c(=O)c3cc(C(=O)NCc4cccnc4)c(=N)n(CCc4ccccc4)c3nc12	99	38	0
CCNc1cc(C(=O)N[C@@H](Cc2ccccc2)[C@H](O)CN[C@@H](C)c2cccc(OC)c2)cc(N2CCCC2=O)c1.O=CO	95	65	5
COc1ccc(C(=O)NCC(C)(C)c2nc(-c3ccc(Cl)c(O)c3)c(-c3ccncc3)[nH]2)cc1OCCN(C(C)C)C(C)C.Cl	100	96	62
Cc1cc(O)c(CN(C)Cc2ccc3c(c2)OCCO3)cc1C(C)C	98	47	10
COc1cc(Cc2cnc(N)nc2N)ccc1Oc1ccc(N)cc1	93	0	0
O=C(Nc1ccsc1)Nc1cccc(-c2cccc(-c3nc4cc(C(F)(F)F)ccc4[nH]3)c2)c1	100	100	76
Cc1ccc(C)c(Cn2ccc3nc(Cl)nc(Cl)c32)c1	95	68	0
O=C(NCCCN1CCC(N2CCCCC2)CC1)c1ccc(N2CCOc3ccccc32)s1	100	12	37

Compound	Inhibition [1] [%]	Inhibition [2] [%]	Inhibition [3] [%]
CN1CCN(CC(=O)Nc2ccc(-c3cccc(-c4nc5cc(C(F)(F)F)ccc5[nH]4)c3)cc2)CC1	100	93	45
CCn1cnc2c(N3CCCC3=O)cc(C(=O)N[C@@H](Cc3ccccc3)[C@H](O)CNC3CCCCC3)cc21	98	94	0
O=C(NC1CCC(N2CCC(Cc3ccc(F)cc3)CC2)CC1)c1cc2ccccc2[nH]1 (stereo not drawn)	98	39	60
CCCCNC[C@@H](O)[C@H](Cc1ccccc1)NC(=O)c1cc(NCC)cc(N2CCCCS2(=O)=O)c1.Cl	99	98	11
c1ccc(CN2CCC(Nc3ccc(-c4c[nH]nc4-c4ccccn4)nc3)CC2)cc1	97	23	1
CCNc1cc(C(=O)N[C@@H](Cc2ccc(Cl)cc2)[C@H](O)CNC2CCCCC2)cc(N2CCCCS2(=O)=O)c1.Cl	98	99	6
COc1cc(OC)c(OC)cc1CN1CCC2(CC1)CN(Cc1ccc(Cl)c(Cl)c1)C(=O)O2	90	94	8
C[C@H](NC(=O)C1CCCC1)C(=O)Nc1ccc(-c2ccc(-c3nc4cc(C(F)(F)F)ccc4[nH]3)cc2)cc1	99	70	34
COc1ccc(C(O)CNC(C)CCc2ccccc2)cc1C(F)(F)F.Cl (stereo not drawn)	99	100	3
CO/C(=C\C=C\c1cc2cc(Cl)c(Cl)cc2[nH]1)C(=O)NCCCCN1CCN(c2ccccc2OC)CC1	100	96	55
Cc1ccc2[nH]c(C)cc(=NN=Cc3ccccc3F)c2c1	97	100	36
CN1CCN(Cc2cccc(-c3ccc4c(Nc5cc(O)c(Cl)cc5F)ccnc4c3)c2)CC1	100	100	0
COc1ccc(NC(=O)/C=C/c2ccc(-c3ccccc3)cc2)cc1N1CCN(C)CC1.O=C(O)C(=O)O	90	46	21
O=C(/C=C/c1ccc(Cl)c(Cl)c1)NCCCCCN1CCC(CCNC(=O)/C=C/c2ccc(Cl)c(Cl)c2)CC1	100	56	68
C=CCc1cc(Cc2cnc(N)nc2N)c2ccc(C)nc2c1OC	96	0	11
COc1ccc(NC(=O)/C=C/c2ccc(Oc3ccccc3Cl)c([N+](=O)[O-])c2)cc1OCCN(C(C)C)C(C)C	99	97	31
Cc1ccc2c(Cl)c(C(=O)N3CC(C)OC(C)C3)sc2c1 (stereo not drawn)	100	98	4
Cc1cc(N(C)CCCN(C)C)nc(Nc2ccc(Br)cc2)n1	100	84	4
O=C(Nc1cccc(-c2cccc(-c3nc4cc(C(F)(F)F)ccc4[nH]3)c2)c1)c1ccc(=O)[nH]n1	100	26	63
CCOc1ccc(Nc2ccc3nonc3c2S(=O)(=O)Nc2ccc(OCC)cc2)cc1	100	93	6
CC(C)(C)c1ccc(-c2cc(C(=O)N[C@@H](CO)C(=O)O)on2)cc1.CC(C)(C)c1ccc(-c2nocc2C(=O)N[C@@H](CO)C(=O)O)cc1	87	0	1

Compound	Inhibition [1] [%]	Inhibition [2] [%]	Inhibition [3] [%]
Cl.O=C(Nc1ccc2c(c1)CNCC2)c1ccc(-c2ccc(Cl)cc2)cc1	96	28	52
CN1CCN(c2ccnc3ccc(NC(=O)Nc4c(Cl)cccc4Cl)cc23)CC1	96	12	11
c1ccc(CCNc2ncnc3c2[nH]c2ccccc23)cc1	95	94	50
O=C(Nc1ccccc1F)NC1CCN(c2ccnc(Nc3ccc(F)cc3)n2)C1 (stereo not drawn)	95	74	0
COc1ccc2nc(-c3ccccc3)cc(N/N=C/c3ccc([N+](=O)[O-])o3)c2c1	100	99	90
CCCCc1cc(NCC)nc(Nc2cccc(OC)c2)n1	97	69	9
COc1cccc(C2CCCN(CCCCNC(=O)c3ccc(NC(=O)c4ccc(Cl)cc4)cc3)C2)c1 (stereo not drawn)	95	6	24
N#Cc1ccc(-c2ccc(C(=O)NC3CCN(CCN4CCC(c5cn(CCO)c6ccccc56)CC4)CC3)cc2)cc1	100	79	30
COc1ccc2c(c1)CC1CN(CCCCNC(=O)c3ccc(NC(=O)c4cc(Cl)cc(Cl)c4)cc3)CCN1C2 (stereo not drawn)	100	57	7
CC1CCC(NCc2ccc3c(CNC4CCC(C)CC4)c(O)ccc3c2O)CC1.Cl (stereo not drawn)	100	99	4
CC(CN1CCN(C)CC1)C(=O)Nc1ccc(-c2cccc(-c3nc4cc(F)ccc4[nH]3)c2)cc1 (stereo not drawn)	100	99	8
Cc1cc(CNC(=O)c2ccc(-c3ccc(-c4nc5cc(C(F)(F)F)ccc5[nH]4)s3)cc2)on1	93	56	15
Nc1c2c(nc3ccc(C(=O)Nc4ccc(Br)cc4)cc13)CCCC2	100	99	40
NC(=S)Cc1ccc2c(c1)OCO2	96	0	43
COc1ccc(-c2ccc(NC(=O)c3cccc(C#N)c3)cc2)cc1CN1CCCC(C(N)=O)C1.O=C(O)C(F)(F)F (stereo not drawn)	98	44	12
COc1ccc2nc(C)cc(N/N=C/c3cccc([N+](=O)[O-])c3)c2c1	100	97	6
O=C(/C=C/c1ccc(Cl)c(Cl)c1)N1CCC(CN2CCC(Cc3c[nH]c4ccccc34)CC2)CC1	98	13	24
C(=N\Nc1nccc2sc(-c3cccnc3)cc12)/c1cccnc1	98	54	5
CCNc1cc(C(=O)N[C@@H](Cc2ccc(F)c(F)c2)[C@H](O)CNC2CCCCC2)cc(N2CCCCS2(=O)=O)c1.Cl	100	84	1
